Assay outcomes: PubChem, Broad Institute
The full list was thinned out, with hits kept by preference.
Tgondii IFNg: T. gondii growth inhibition with IFN-gamma, primary screen, cell-based. Toxoplasma gondii growth in IFN-gamma-treated host cells; active compounds read low. activity change, negative = inhibition, % (concentration not given with the values). hit rate 3.8% among 69,000; in the data active = activity change below about -70%, passing the limit was not always enough;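 also: host cells are HeLa cells infected with Toxoplasma gondii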
Active calls of the source: *; i = inactive; ! = not confirmed by another sample.

SMILES	Tgondii IFNg
Cc1cccc(CN2C[C@@H]3CN(C(=O)C4CCOC4)C[C@H]3C2=O)c1 (stereo partly drawn)	1
S=c1[nH]cc(-c2ccc(Br)cc2)[nH]1	-97*
Cc1cc(C(F)(F)F)n(-c2nc(C(=O)N3CC[C@H](O)[C@@H](O)C3)cs2)n1	-3
CCOc1ccccc1NC(=O)c1cnccn1	-46
CCCCN(Cc1cccs1)S(=O)(=O)c1ccc2[nH]c(=O)ccc2c1	99
CCOc1ccc(C(=O)NCCc2csc(-c3cccc(F)c3)n2)cc1OCC	54
CC(=O)N1CCCn2c(nc(CNC(=O)c3ccco3)cc2=O)C1	81
Cc1ccccc1-c1ncc(CN(C)Cc2cccc3ncccc23)cn1	-89*
COc1ccc(S(=O)(=O)N2CCC(c3ccc4c(C)nn(C)c4n3)CC2)cc1	-91*
Cc1noc(-c2cc(=O)n(CC(=O)NC3CCCC3)c3ccccc23)n1	68
COc1ccc(CC(=O)Nc2ccc(-c3nc(Cn4cc(C)cn4)c(C)o3)cc2)cc1	-51
COc1cc(NS(C)(=O)=O)ccc1Cc1c2ccccc2nc2ccccc12	-83*
COc1ccc(C(=O)N(c2ccc(Cl)cc2)C2(C(=O)NCc3ccccc3)CCN(C(C)=O)CC2)cc1	69
CCOc1ccccc1NC(=O)c1c(O)c2cccnc2n(-c2ccc(F)cc2)c1=O	65
c1cc(CN2CCOCC2)cc(-c2ccc(Cn3ccnc3)cc2)c1	-5
CN(C)CCNC(=O)c1cc(-c2cnc(-c3ccnn3C)nc2)cn1C	71
CNCCn1c(=O)c2cc(OC)c(OC)cc2c2cnc3cc4c(cc3c21)OCO4	-80*
Cc1ccc(NC(=O)c2ccoc2)cc1NCC#N	45
Cc1oc(C2CCN(C(=O)Nc3ccc(F)cc3)CC2)nc1C(=O)N1CCOCC1	-66
CCc1nnsc1C(=O)N(C)CCc1nc2c(C)cccc2[nH]1	-8
CCOC(=O)C1CCN(C(=O)C2=C(C)C(=O)OC23CCN(S(C)(=O)=O)CC3)CC1	-1
Cc1ccc(-n2ncc3c(-n4nc(C)cc4NC(=O)CCC4CCCC4)ncnc32)c(C)c1	-31
Cn1cc(N2C[C@@H]3CN(Cc4ccoc4)C[C@H]3C2=O)cn1	14
CCCCOc1ccc(-c2cc3c(=O)n(Cc4nc(-c5ccc(Cl)cc5)oc4C)ccn3n2)cc1	-4
COc1ccc(NC(=O)N2CCC3(CC2)Nc2cc(F)ccc2-n2cccc23)c(OC)c1	249
SMILES	Tgondii IFNg
Cc1ccccc1CNC(=O)Cn1ncc2c(N3CCC(C)CC3)ncnc21	7
CCN(CC)C1CCN(Cc2nc(-c3ccc(C(F)(F)F)cc3)no2)C1 (stereo not drawn)	0
COc1cc(-n2ccnc2)cc(OC)c1OC	8
C#C[C@]1(OC(C)=O)CCC2C3CCC4=CC(=O)CC[C@@H]4C3CC[C@@]21C (stereo partly drawn)	-83*!
COc1ccc(O)c(-c2nc3c(C(C)(C)C)cc(C(C)(C)C)c(O)c3o2)c1	-119*
Cc1cnc(-n2cnnc2)c(-c2ccc(S(C)(=O)=O)cc2)c1	2
O=C(Cn1ncc2c(N3CCOCC3)ncnc21)NCc1ccccc1Cl	74
Cc1ccc(CN2C[C@@H]3c4nc(N5CCCC(C)C5)ncc4CS(=O)(=O)[C@H]3C2)cc1 (stereo partly drawn)	170
O=C(Nc1ccc(-c2nc(-c3ccccc3)co2)cc1)c1cccs1	3
CCN(CC)S(=O)(=O)c1ccc2c(c1)cc(C(=O)NCCC(C)N1CCCC1)n2C (stereo not drawn)	-36
COc1cccc(C(=O)N2CCc3c([nH]c4ccccc34)C2c2cccnc2)c1 (stereo not drawn)	-107*
CCOC(=O)CCc1nc2ccccc2[nH]1	-27
CN1CCN(C2=Cc3ccccc3Oc3ccc(Cl)cc32)CC1	15
Cc1cc(=O)cc(C)n1NC(=O)c1cccnc1	-26
O=C(O)CS(=O)(=O)/C=C/c1ccccc1	-4
Cc1noc(C)c1NC(=O)Nc1ccc2c(c1)C(=O)N([C@H](C)CO)C[C@@H](C)[C@@H](CN(C)S(=O)(=O)c1cccs1)OCCCC[C@H](C)O2	-42
COc1ccc(-c2nn(CCC#N)c(=O)[nH]2)cc1	23
Nc1ncccc1CN1CCCC1c1ccc(F)cc1 (stereo not drawn)	16
Cc1cc(C)c(Cn2cncn2)cc1CN1CCC(N)(C(=O)O)C1 (stereo not drawn)	0
Cc1ncc(CN2CCCC(c3n[nH]c(=O)n3-c3ccccc3)C2)s1 (stereo not drawn)	28
Cc1nc(CCNc2ccc(-c3nccn3C)nn2)nc2c1CCCC2	107
CSc1ncnc2c1nnn2Cc1ccccc1Cl	-28
Cc1ccc(NC(=O)c2c(O)c3cccnc3n(-c3cccc(F)c3)c2=O)cc1	54
Cc1c(C(=O)NCCCN2CC(C)CC(C)C2)oc2ccc3c(c12)C(O)CC1(CCCCC1)O3 (stereo not drawn)	-112*
CCN1C(=O)[C@H]2CN(C(=O)N(C)C)C[C@@H]2C12CCN(S(=O)(=O)c1ccccc1)CC2	1
SMILES	Tgondii IFNg
OC(Cn1c(=NC2CCCCC2)sc2ccccc21)c1ccccc1 (stereo not drawn)	-72*
O=C(Cn1ncc2c(N3CCCCC3)ncnc21)NC1CCN(Cc2ccccc2)CC1	-7
O=C(CSc1nc2ccccc2c(=O)n1Cc1ccccc1)N1CCCC1	-13
COc1cc(OC)c(NC(=O)Nc2ccc(-c3nc(-c4ccc(C)cc4)co3)cc2)cc1Cl	-77*
COc1cc(NC(=S)NC(=O)c2cccs2)ccc1NC(=O)C(C)C	51
Cc1c(Cc2ccccc2)sc(NC(=S)Nc2ccc(F)cc2)c1C(N)=O	18
Cc1ccc(-c2coc(-c3ccc(NC(=O)Nc4ccc(F)cc4F)cc3)n2)cc1	14
c1ccc(-c2csc3ncnc(NCc4ccccn4)c23)cc1	-74*
CCOC(=O)c1nc(Nc2ccc(OC)c(OC)c2)c2ccccc2n1	18
CC(NC(=O)C1(c2cccc(F)c2)CCOCC1)c1ccc(N2CCOCC2)cc1 (stereo not drawn)	-25
CC(=O)c1ccccc1-c1c(C)c2ccccc2[nH]c1=O	28
COCC(=O)N1C[C@H](C)[C@@H](OC)CN(C)C(=O)c2ccc(NC(=O)Nc3cccc(F)c3)cc2OC[C@@H]1C	-35
Cc1ccc(Nc2nc(C(=O)N(C)Cc3ccccc3)nc3ccccc23)cc1	-77*
Cc1cc(F)ccc1NC(=O)Cn1ncc2c(N3CCN(c4ccccc4)CC3)ncnc21	13
O=C(c1ccc[nH]1)N1CCC2(CCCN2CC2CC2)CC1	-43
CCCc1cc(N2CCC(N3CCSCC3)CC2)nc(C)n1	-4
Cc1ccc(F)cc1S(=O)(=O)N1CCC2(CC1)Nc1ccc(C)c(C)c1-n1cccc12	2
COc1ccccc1-c1nc(C)c(-c2ccc(SCc3ccc(F)cc3)nn2)s1	1
Cc1ccc(C(=O)Nc2ccc(-c3nc(Cn4cccn4)c(C)o3)cc2)cc1	-47
